One compound from the supplement of paper PMC9950053 can be followed below.

Where a name gives a salt, the structure may show the parent alone.

The test system of this experiment is Danio rerio larvae (5 dpf). Briefly: excitability (activity period 17 minus period 16, 1-s interval sound) minus DMSO control (percentage points); higher = more acoustic excitability than DMSO larvae. The settings on record: 10 µM; exposure time: 3 h pre-incubation + 3 h imaging. On the procedure: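 Wild-type 5 dpf zebrafish larvae (n=48 per drug, 96-well plates, 28.5 °C) were exposed to Tocris FDA-approved library compounds at 10 µM (0.1% DMSO) for 3 h before and 3 h during imaging. Images were taken every 6 s during visual and acoustic stimuli, and larvae were tracked with Z-LaP Tracker. Each measure is the treated-group mean minus the DMSO control mean (n=844), in percentage points. This mapping covers compounds with 5-character plate codes.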
For the compound `COc1ccc(C(CN(C)C)C2(O)CCCCC2)cc1` (stereo unspecified) [Venlafaxine hydrochloride], the excitability stood at 8.91.
